Screening results (PubChem BioAssay)
Compounds with a hit are over-represented: about 3.4% of the library has one in this group of screens.
TEAD-YAP block: TEAD-YAP interaction inhibition | HEK-TIYL cells, TEAD-Gal4/YAP UAS-luciferase luminescence | 1.4% of 640,000 active | inhibition, % at 9.12 µM; in the data active = inhibition above about 32%
FBW7 act: activators of human E3 ligase FBW7; normalized activity (activation), % at 26.1 µM; Q969H0; AlphaScreen FBW7–phospho-cyclin E peptide binding, activator screen; 0.13% of 650,000 active; in the data active = normalized activity above about 1.9%;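 note: purified mutant Fbw7 with reduced substrate affinity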
Target sequence (Q969H0 whole entry, looked up): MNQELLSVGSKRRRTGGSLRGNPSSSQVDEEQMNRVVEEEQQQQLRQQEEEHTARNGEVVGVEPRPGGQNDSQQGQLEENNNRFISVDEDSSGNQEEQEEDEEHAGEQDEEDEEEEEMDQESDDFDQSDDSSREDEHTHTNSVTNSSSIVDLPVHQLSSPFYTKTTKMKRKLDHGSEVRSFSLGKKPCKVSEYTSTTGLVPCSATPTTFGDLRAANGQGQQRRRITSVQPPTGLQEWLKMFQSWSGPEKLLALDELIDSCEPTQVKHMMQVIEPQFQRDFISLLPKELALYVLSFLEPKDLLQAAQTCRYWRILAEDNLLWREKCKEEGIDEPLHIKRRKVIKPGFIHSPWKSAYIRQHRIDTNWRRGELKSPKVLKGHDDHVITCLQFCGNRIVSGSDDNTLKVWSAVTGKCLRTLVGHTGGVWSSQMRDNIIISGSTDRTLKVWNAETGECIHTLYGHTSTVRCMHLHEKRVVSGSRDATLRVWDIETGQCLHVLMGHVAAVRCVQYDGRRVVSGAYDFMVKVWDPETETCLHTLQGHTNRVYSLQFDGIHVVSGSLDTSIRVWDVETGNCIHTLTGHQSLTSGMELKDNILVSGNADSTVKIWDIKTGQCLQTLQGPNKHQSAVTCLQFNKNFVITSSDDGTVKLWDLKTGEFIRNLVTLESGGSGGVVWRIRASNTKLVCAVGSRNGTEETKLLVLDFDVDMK
GPR151 activ: human GPR151 activation. Q8TDV0. PathHunter beta-arrestin GPR151 cells, luminescence. activation, % at 11.2 µM. 1% of 650,000 active. AID 1508602; in the data active = activation above about 4.9%
MITF primary: inhibitors of human MITF. O75030. AlphaScreen MITF homodimerization, bead proximity signal. inhibition, % at 2.6 µM. 0.91% of 650,000 active. AID 1259374; in the data active = inhibition above about 50%
Of the large screens only hits and unclear results are named; the others gave an inactive call.

CN(C1=C(Cl)C(=O)N(c2cccc(Cl)c2)C1=O)c1ccccc1	TEAD-YAP block 33
Cc1nc2nc3[nH]c4ccccc4c3nn2n1	none
Cc1ccc(Nc2cc(C)nn2-c2nc(C)cc(=O)[nH]2)cc1	TEAD-YAP block 58
CC(C)[C@@H](CO)Nc1ccc2ncc(-c3ccco3)n2n1	TEAD-YAP block 53
COc1cc(/C=N/O)ccc1OCc1ccc(F)cc1	none
O=C(Nc1ccon1)c1sc2cc(F)ccc2c1Cl	none
Cc1cc(NCCc2ccc(O)cc2)nc(NCc2cccnc2)n1	none
Nc1ccc(-c2nc3ncc(Cl)cc3[nH]2)cc1	TEAD-YAP block 35
c1ccc(Cn2cnc3c(N4CCOCC4)ncnc32)cc1	none
COc1cccc(C(=O)/C=C\Nc2ccc3c(c2)OCO3)c1	TEAD-YAP block 85
O=C(NCCO)c1cccc(N2CCCC2CO)n1 (stereo unspecified)	none
Cc1[nH]n2c(=O)cc(Cc3ccccc3)nc2c1C#N	none
COc1ccc([N+](=O)[O-])cc1C1NN=C(c2ccccc2)S1 (stereo unspecified)	none
CC1CCN(c2ncnc(N)c2[N+](=O)[O-])CC1	none
CCN1CCN(C(c2ccccc2)c2nnnn2C2CCCCC2)CC1 (stereo unspecified)	TEAD-YAP block 39
COc1ccc(C(NC(=O)Cc2ccccc2)c2ccc3cccnc3c2O)cc1OC (stereo unspecified)	TEAD-YAP block 90
Oc1ccc2nc(-c3ccccc3)[nH]c2c1	none
COc1ccc(CCNC(=O)CCn2c(SCC(=O)Nc3ccccc3Cl)nc3ccccc3c2=O)cc1OC	none
NC(=O)c1c(NC(=O)CCSc2ccccc2)sc2c1CCCC2	none
CC(=O)Nc1ccc(-c2cn3ccccc3n2)cc1	TEAD-YAP block 39
COc1cc2[nH]c(=S)nc(Nc3ccncc3)c2cc1OC	none
OCCNc1nc(-c2ccc(N3CCOCC3)nc2)nc2c1ncn2-c1ccccc1	TEAD-YAP block 61
CCOc1ccc(/C=N/Nc2ccc([N+](=O)[O-])cc2)cc1	none
Cc1c(/C=N/Nc2cccc3cccnc23)c(=O)n(-c2ccccc2)n1C	TEAD-YAP block 87.8
Cc1ccc(N(CC(=O)NC2CCCCC2)C(=O)CCC(=O)Nc2cc(C)ccn2)cc1	none
Cc1ccc(-c2cc(C(=O)Nc3ccccc3Cl)c3ccccc3n2)cc1	none
COC(=O)[C@@H]1C[C@H](NC(=O)c2ccccc2F)CN1Cc1cccc(F)c1	none
N#CC1=C(SCC(=O)Nc2ccc(Br)cc2)NC(=O)CC1c1ccc(O)cc1 (stereo unspecified)	TEAD-YAP block 39
COc1cc([N+](=O)[O-])ccc1N/C=C/C(=O)c1ccccc1	TEAD-YAP block 71.3
COc1ccc(S(=O)(=O)N2CCN(Cc3ccccc3Br)CC2)cc1	none
COc1ccc(C2=NN(C(=O)c3cc(OC)c(OC)c(OC)c3)C(c3ccccc3OC)C2)cc1OC (stereo unspecified)	TEAD-YAP block 35
CC(=O)Nc1ccc(-n2c(C)cc(C=C3C(=O)c4ccccc4C3=O)c2C)cc1	TEAD-YAP block 83
CCCNC(=O)c1cc(-c2ccccn2)nc2ccccc12	none
COc1ccccc1CNC(=O)c1ncoc1-c1ccccc1C(F)(F)F	none
COc1ccc(OC(=O)c2cccc(Br)c2)cc1	none
CCc1ccc(/C(C)=N/N=C(N)N)cc1	TEAD-YAP block 35
CCOC(=O)c1oc2c(c1C)C(=O)CC(C)(C)C2	none
Cc1nc2c(C(=O)O)c[nH]n2c(=O)c1Cc1ccc(Cl)cc1	none
CCc1ccccc1NC(=O)CN(C)C(=O)CCl	TEAD-YAP block 79
COc1cc(/C=C(\C#N)c2nc3ccccc3[nH]2)c(Br)cc1O	TEAD-YAP block 41
CC(C)(C)c1ccc(-c2nc3ccccc3c(=O)[nH]2)cc1	TEAD-YAP block 83
CCSc1nnc(C(C)NC(=O)Cc2ccc3c(c2)OCO3)n1C (stereo unspecified)	none
CN1CCN(c2ccc([N+](=O)[O-])cc2C(=O)c2ccc(Cl)cc2)CC1	TEAD-YAP block 41.4
Cc1cn2c3c(=O)n(CCc4ccccc4)c(=O)n(C)c3nc2n1C	none
O=S(=O)(c1ccc(-c2csc(=Nc3ccc(F)cc3)n2CCO)cc1)N1CCCC1	TEAD-YAP block 47
CCOC(=O)C1=C(C)NC(SCc2ccc(Br)cc2)=NC1c1ccccc1OC (stereo unspecified)	none
CNC(=S)N/N=C/c1ccc(C(=O)OC)cc1	none
COc1ccc(-n2c(/C=C/N(C)C)c([N+](=O)[O-])c3ccc(O)c(COC(C)=O)c32)cc1	none
Oc1ccc(C2=Nn3c(nnc3-c3ccccc3O)SC2)cc1O	TEAD-YAP block 41
CCCN1C(=O)/C(=C/c2ccc(OC)cc2)SC1=S	none
CCN(CC)C(=O)N1CCN(S(=O)(=O)c2cccc([N+](=O)[O-])c2)CC1	none
CNC(=O)N(O)C1N(/N=C2\CCCc3c2no[n+]3[O-])C(=S)SC1(C)C (stereo unspecified)	none
Cc1ccc(C(=O)/C=C/Nc2cccc(Cl)c2C)o1	none
CCS(=O)(=O)c1ncc(Cl)c(C(=O)Nc2ccccc2C(F)(F)F)n1	TEAD-YAP block 35.2
CCOc1cc(/C=C2/C(=O)ON=C2c2ccccc2)ccc1OC	MITF primary 67
CCOC(=O)C1CCCn2c1nc1c(c2=O)CCCC1 (stereo unspecified)	none
COc1ccc2c(c1)CC(c1nc(Nc3cn[nH]c3)c3ccccc3n1)CO2 (stereo unspecified)	none
CCCC1=Nc2cc(C(=O)NCCOC)ccc2Sc2ccccc21	TEAD-YAP block 51
CCCC(=O)NC(c1ccc(OC)c(OC)c1)c1ccc2cccnc2c1O (stereo unspecified)	TEAD-YAP block 88
Cc1ccc(-c2ccc(/C=C(\C#N)C(=O)NC(C)(C)C)o2)cc1	none
COc1ccccc1NC(=O)c1ccc(SCC(=O)N2CCC3(CC2)OCCO3)c([N+](=O)[O-])c1	TEAD-YAP block 38
O=C(N/N=C/c1ccc(O)c(O)c1)c1ccc(-c2ccccc2)cc1	none
COc1cc(S(=O)(=O)NCc2ccccn2)ccc1Cl	TEAD-YAP block 36.8
O=[N+]([O-])c1ccc(/C=C/c2nc3ccccc3[nH]2)cc1	TEAD-YAP block 74
Cc1cnc(CNc2cc(-c3ccccc3F)nc(-c3cccnc3)n2)nc1	TEAD-YAP block 43
CN1CCN(c2ccnc3c(-c4ccc(CO)cc4)cnn23)CC1	none
CC1(C)c2ssc(=S)c2-c2ccccc2N1C(=O)c1ccccc1	TEAD-YAP block 57
CCCSCCCNC(=O)Cn1cccc1C(=O)c1ccccc1	none
NC(=O)c1ccsc1NC(=O)/C=C/c1ccccc1	TEAD-YAP block 80.7
Cc1cc(C)c2c3c1C1C=CCC1CN3C(C(=O)O)C1CC=CC21 (stereo unspecified)	FBW7 act 2.5
CC(=O)NS(=O)(=O)c1ccc(NC(=O)c2c(-c3ccccc3Cl)noc2C)cc1	FBW7 act 1.9
CCCN1C(=O)C(O)(CC(=O)c2ccccc2O)c2cc(Br)ccc21 (stereo unspecified)	TEAD-YAP block 38
